{"source": "PubChem BioAssay (EPA / NIEHS)", "note": "The source holds several records for some structures; these can differ, active in one and inactive in another. Active and inactive are the calls of the source. Rule for the calls: active = hit-call score of the fitted dose curve at least 0.9, where 1 is the maximum; inactive = score below 0.9."}
{"assay": "ATG_AP_1_CIS: Attagene CIS-FACTORIAL HepG2 Assay for human Activator Protein 1 (AP-1) (AID 2282931)", "details": "HepG2 Attagene cis-factorial AP-1 reporter mRNA; actives raise or lower the signal", "experimental": "ATG_CIS is a cell-based, multiplexed-readout assay that uses HepG2, a human liver cell line, with measurements taken at 24 hours after chemical dosing in a 24-well plate.ATG_AP_1_CIS is one of 52 assay component(s) measured or calculated from the ATG_CIS assay. It is designed to make measurements of mRNA induction, a form of inducible reporter, as detected with fluorescence intensity signals by Reverse transcription polymerase chain reaction (RT-PCR) and Capillary electrophoresis technology.Data from the assay component ATG_AP_1_CIS was analyzed into 1 assay endpoint. This assay endpoint, ATG_AP_1_CIS, was analyzed with bidirectional fitting relative to DMSO as the negative control and baseline of activity. Using a type of inducible reporter, measures of mRNA for gain or loss-of-signal activity can be used to understand the reporter gene at the transcription factor-level as they relate to the gene FOS and JUN. Furthermore, this assay endpoint can be referred to as a primary readout, because this assay has produced multiple assay endpoints where this one serves a reporter gene function. To generalize the intended target to other relatable targets, this assay endpoint is annotated to the dna binding intended target family, where the subfamily is basic leucine zipper.\nHuman liver HepG2 cells are transiently transfected with multiple reporter transcription units (MRTUs) in 6-well plates using FuGene 6 reagent (Roche; 3 ml FuGene/1 mg DNA). The MRTU constructs are regulated by a cis-regulating element (promoter). […] A major difference between the CIS and TRANS system is that in CIS activities of endogenous TFs are measured, whereas the TRANS assay evaluates changes in activities of exogenous, chimeric NR-Gal4 proteins. […] At the end of 24 hour incubation, total RNA was isolated using TriZol reagent (Invitrogen). The isolated RNA is then reverse-transcribed using oligo(dT) primer and Mo-MLV reverse transcriptase (Invitrogen) with DNAse I (Ambion) treatment for 30 min. The one-tenth of the produced cDNA was amplified by PCR using Taq DNA polymerase (Invitrogen) and two reporter sequence-specific primers. The PCR products were fluorescently labeled by primer extension with 6-arboxyfluorescein (6-FAM) 5'-labeled reporter sequence-specific primer (2 min at 95 C, 20 s at 68 C and 10 min at 72 C) and these products were digested with 5U of HpaI (New England Biolabs) for 2h at 37 C. The fragments were purified using Qiaquick PCR columns (Qiagen), analyzed on an ABI 3130xL genetic analyzer (Applied Biosystems) with peak positions identified by using a set of X-rhodamine (ROX)-labeled MapMarker1000 molecular weight standards (BioVentures). The raw capillary electrophoresis data was processed using Attagraph software (Attagene)."}
{"compound": "CCOC(=O)CC(C)C", "outcome": "inactive"}
{"compound": "CC(O)COCC(C)O", "note": "(stereo not given)", "outcome": "inactive"}
{"compound": "O=S(=O)(O)CCCN1CCOCC1", "outcome": "inactive"}
{"compound": "[O-]/[N+](=N\\O)c1ccccc1", "outcome": "inactive"}
{"compound": "NCCN1CCNCC1", "outcome": "inactive"}
{"compound": "CC1(C)[C@H](C=C(Cl)Cl)[C@H]1C(=O)OCc1cccc(Oc2ccccc2)c1", "outcome": "inactive"}
{"compound": "NC(=O)c1cnccn1", "outcome": "inactive"}
{"compound": "CCCC(O)C(CC)CO", "note": "(stereo not given)", "outcome": "inactive"}
{"compound": "CC(C)(C)c1ccc(S)cc1", "outcome": "inactive"}
{"compound": "CCCCCCCCCCCCCC(=O)OCC", "outcome": "inactive"}
{"compound": "CCCCCc1cccc(=O)o1", "outcome": "inactive"}
{"compound": "CCCCCCCCOC(=O)c1ccc(O)cc1", "outcome": "inactive"}
{"compound": "CC(=O)OC(C)(C)C1CC=C(C)CC1", "note": "(stereo not given)", "outcome": "inactive"}
{"compound": "COc1ccc2[nH]cc(CCNC(C)=O)c2c1", "outcome": "inactive"}
{"compound": "CCC(C)(CCCC(C)C)OC(C)=O", "note": "(stereo not given)", "outcome": "inactive"}
{"compound": "COC(=O)c1ccc(C(=O)OC)cc1", "outcome": "inactive"}
{"compound": "C[N+](C)(C)CCO", "outcome": "inactive"}
{"compound": "C=C(C)CCCC(C)CCO", "note": "(stereo not given)", "outcome": "inactive"}
{"compound": "CC(=O)c1ccc(C)cc1", "outcome": "inactive"}
{"compound": "[Na+]", "outcome": "inactive"}
{"compound": "CCCCCCCCCC(=O)OCC", "outcome": "inactive"}
{"compound": "CCCCC1CCCCC(=O)O1", "note": "(stereo not given)", "outcome": "inactive"}
{"compound": "O=C1CCC(=O)N1", "outcome": "inactive"}
{"compound": "N=C1N=C(N)c2ccccc21", "outcome": "inactive"}
{"compound": "CC(C)COC(=O)c1ccccc1O", "outcome": "inactive"}
{"compound": "C=CC(=O)OCC(CO)(COC(=O)C=C)COC(=O)C=C", "AC50": "100 µM (active)"}
{"compound": "Cc1cccc(O)c1", "outcome": "inactive"}
{"compound": "c1ccc(Cc2ccccc2)cc1", "outcome": "inactive"}
{"compound": "CC1(C)CC(=O)CC(C)(C)N1", "outcome": "inactive"}
{"compound": "CCCCCCOc1ccc(O)cc1", "outcome": "inactive"}
{"compound": "CCCCCCCCCCO[C@@H]1O[C@H](CO)[C@@H](O)[C@H](O)[C@H]1O", "outcome": "inactive"}
{"compound": "CCC(C)COC(=O)CC(C)C", "note": "(stereo not given)", "outcome": "inactive"}
{"compound": "C#C[C@]1(O)CC[C@H]2[C@@H]3CCc4cc(O)ccc4[C@H]3CC[C@@]21C", "outcome": "inactive", "AC50": "47.3 µM (active)"}
{"compound": "COc1ccccc1O", "outcome": "inactive"}
{"compound": "CCC(=O)OC(C)(C)C1CC=C(C)CC1", "note": "(stereo not given)", "outcome": "inactive"}
{"compound": "CCCCCC(=O)O[C@]1(C(C)=O)CC[C@H]2[C@@H]3CCC4=CC(=O)CC[C@]4(C)[C@H]3CC[C@@]21C", "AC50": "36.5 µM (active)"}
{"compound": "CCC=C(C)C=O", "outcome": "inactive"}
{"compound": "CCCCCCCCOC(C)=O", "outcome": "inactive"}
{"compound": "COc1ccc(C(C)=O)cc1", "outcome": "inactive"}
